Results: the supplement of paper PMC3334620
In all, about 33,000 sequences were measured (“E-score (-0.5 to 0.5)”: median about -0.016, highest 2% from about 0.32 on). This is one part of a sample in which the highest values are shown more often than they occur.

Target: T1, Stp1 (UniProt B3LFK1)
T1 sequence: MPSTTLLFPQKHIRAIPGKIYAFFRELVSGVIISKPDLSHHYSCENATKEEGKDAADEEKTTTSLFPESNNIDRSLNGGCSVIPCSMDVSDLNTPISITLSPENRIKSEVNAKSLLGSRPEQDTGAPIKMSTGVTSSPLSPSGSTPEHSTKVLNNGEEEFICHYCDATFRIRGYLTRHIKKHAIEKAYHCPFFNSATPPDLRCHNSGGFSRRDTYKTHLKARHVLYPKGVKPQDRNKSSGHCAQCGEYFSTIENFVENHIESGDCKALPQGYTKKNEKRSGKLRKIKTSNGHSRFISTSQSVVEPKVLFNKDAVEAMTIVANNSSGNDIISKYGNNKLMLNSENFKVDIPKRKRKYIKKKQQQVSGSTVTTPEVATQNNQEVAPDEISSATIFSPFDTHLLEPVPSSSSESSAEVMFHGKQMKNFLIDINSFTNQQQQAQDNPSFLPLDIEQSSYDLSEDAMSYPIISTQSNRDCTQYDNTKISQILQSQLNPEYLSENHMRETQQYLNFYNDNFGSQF
Assay: PBM E-score (8-mer binding enrichment) (E-score (-0.5 to 0.5)); higher = stronger / more preferred TF binding
Conditions: protein concentration: 200 nM; construct: GST-full length
Experimental: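 Universal 'all 10-mer' protein binding microarrays (Agilent AMADID 015681) probed with GST-tagged S. cerevisiae TFs (full-length or DBD) made by in vitro transcription/translation (PURExpress), about 100-200 nM. Bound TF was detected with fluorescent anti-GST. Each ungapped 8-mer (which stands for itself and its reverse complement) is scored by the PBM enrichment score (E-score), a modified Wilcoxon-Mann-Whitney statistic from -0.5 to +0.5, computed with the Universal PBM Analysis Suite. Scale: above 0.35 generally sequence-specific binding.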

Row | Sequence | PBM E-score
1 | AGATGCCC | 0.06
2 | CCCGTCCA | -0.00501
3 | CCGGCAAG | -0.0231
4 | GCCTTTCC | 0.381
5 | GCCTTGTA | 0.354
6 | ACATGGCC | 0.147
7 | CCCACGGA | 0.00496
8 | AGTTGGGA | -0.114
9 | AAGATTAA | 0.084
10 | ATTGTGCG | 0.161
11 | ATGAGGAA | -0.0278
12 | GACGCGCC | 0.348
13 | ATAGGGAC | -0.211
14 | AATACGGT | 0.0778
15 | ACCGTAGC | -0.138
16 | CCGCGGTC | -0.0134
17 | AGGGCTAG | -0.207
18 | ACTCCCAG | -0.264
19 | AGACTCAG | -0.133
20 | ACCGGCGG | 0.0942
21 | AGGCGGAA | 0.0802
22 | GGCCCGTA | -0.0728

Row | Sequence | PBM E-score
23 | ACAAGGCA | 0.315
24 | ATGTCCTC | -0.113
25 | GGGGACGA | -0.249
26 | ACAAAAGT | 0.0775
27 | AAGCGGAT | -0.0611
28 | CCGTGCAG | 0.315
29 | ACCGTCTA | -0.0765
30 | CATGTAGG | -0.00116
31 | GTGCCGGA | 0.175
32 | ACGTAGAT | -0.0617
33 | AGGCGCCT | 0.383
34 | ACGCCGGA | 0.00769
35 | ACGGCATC | 0.48
36 | CCGCCGCA | 0.402
37 | GGGCACAC | -0.098
38 | AAATGTCT | -0.057
39 | ATGTGCCC | 0.0678
40 | AAATTTCT | -0.0455
41 | CACGTGGC | 0.213
42 | CGGCAATC | 0.332
43 | AAGGGCGC | 0.354
44 | CGACGGAG | -0.147

Row | Sequence | PBM E-score
45 | CACGCCTC | 0.205
46 | AAAGGCGA | 0.0862
47 | AAGCCGTG | 0.419
48 | CGCCCCGC | 0.221
49 | ACCGTTCC | 0.15
50 | CGGATAGA | 0.228
51 | GTTTCTCA | -0.115
52 | ATGGCGCC | 0.34
53 | ACATGCCG | 0.369
54 | CAGCACGA | -0.0106
55 | AGTTTGGA | 0.0815
56 | GCGCAAAA | 0.227
57 | CGTTGCTC | 0.0478
58 | ACTGCGGG | -0.153
59 | CTGGCCCC | -0.311
60 | GAACGCCA | 0.0737
61 | CCGCACGG | 0.448
62 | CAGCGCTA | 0.0165
63 | GTCACCTA | -0.204
64 | AACTGAGC | -0.0352
65 | CGCCTTTC | 0.354
66 | GCAAGCTA | -0.0537

Row | Sequence | PBM E-score
67 | GCAGGCGC | 0.148
68 | GAATCTCC | -0.122
69 | ATATCGCC | 0.322
70 | CAAGCGCG | 0.124
71 | GAAACCTA | -0.22
72 | CAAACTAG | -0.107
73 | CGGCAACG | 0.368
74 | AGTTAAGG | -0.0459
75 | AAGCTAAG | -0.136
76 | ATAGCGCC | 0.357
77 | ACCGTGCT | -0.133
78 | ACCGCGGC | 0.384
79 | AGCCTTGC | 0.325
80 | CCATAAAG | -0.0597
81 | AATGTAGC | -0.0806
82 | AGTAGTCG | -0.0173
83 | AGCCCCTG | -0.353
84 | CACTGCCC | -0.071
85 | ATGGATTA | -0.0582
86 | TAGGGCGA | 0.178
87 | CGACGGCA | 0.299
88 | CTTGCCGC | 0.309
